# JMJD2A Tudor inh – JMJD2A Tudor domain (human) inhibition; O75164; AlphaScreen JMJD2A-Tudor / H3K4me3 peptide binding; Potency, µM (series often up to 114 µM), most hits filed as inhibitors; actives 4.4% (n = 390,000); AID 504339; also: nearly all actives have a fitted effect of over 50% in size
# HP1b binding inh – inhibitors of HP1-beta chromodomain binding to methylated histone tails. actives 0.56% (n = 390,000). AlphaScreen HP1-beta / biotin-H3K9me3 peptide binding. Potency, µM (series often up to 114 µM), most hits filed as inhibitors. AID 540317; also: nearly all actives have a fitted effect of over 70% in size
#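 AlphaScreen: HP1-beta (50 nM) preformed 30 min with biotin-H3(1-18)K9me3 peptide (50 nM) in PBS pH 7.4, 0.01% Tween-20. Compound added for 30 min at RT, then streptavidin donor/nickel chelate acceptor beads (10 ug/mL) for 30 min.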
# BAZ2B inh – inhibitors of human BAZ2B bromodomain; AlphaScreen BAZ2B-H3K14Ac peptide displacement; actives 4.4% (n = 360,000); AID 504333; Q9UIF8; Potency, µM (highest dose often 114 µM), hits mostly inhibitors; also: nearly all actives have a fitted effect of over 60% in size
#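 In this displacement format the biotinylated H3(5-23) peptide acetylated at Lys14 serves as ligand at 50 nM, with BAZ2B at 50 nM in PBS pH 7.4 containing 0.01% Tween-20. Donor and acceptor beads are 10 ug/mL final.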
# G9a inh – blocks human histone lysine methyltransferase G9a. G9a H3K9 monomethylation, AlphaScreen, 2 h. Potency, µM (series often up to 102 µM), usual class: inhibitors. actives 8.8% (n = 350,000); also: nearly all actives have a fitted effect of over 75% in size
#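 G9a (20 nM) was preincubated 15 min with compound, then reacted 2 h at room temperature with 500 nM biotin-H3K9 peptide and 20 µM SAM. Monomethyl-H3K9 detected by AlphaScreen using anti-H3K9me1 antibody.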
# L3MBTL1 block – L3MBTL1 (human) inhibition. Q9Y468. AlphaScreen L3MBTL1–H3K9me1 peptide binding. Potency, µM (series often up to 57.1 µM), most hits filed as inhibitors. actives 0.66% (n = 230,000); also: nearly all actives have a fitted effect of over 60% in size
#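 First, the protein-peptide complex forms for 30 min at room temperature (L3MBTL1 50 nM, biotinylated H3K9me1 peptide 75 nM). Next, compounds are pin-transferred and incubated 30 min. Finally, AlphaScreen beads are added and read after 30 min.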
# Sfp PPTase inh – blocks B. subtilis Sfp PPTase activity. Biochemical Sfp PPTase activity, qHTS. Potency, µM, actives largely listed as inhibitors. Q9F4F7. AID 1490. actives 3.5% (n = 310,000);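 also: the enzyme is Sfp with the accession as filed and its product quenches rhodamine fluorescence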
#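 Fluorescence-quenching assay: 15 nM Sfp-PPTase preincubated 15 min at room temperature with compound, then 5 uM rhodamine-CoA and 12.5 uM BHQ-2-labelled YbbR peptide added. Fluorescence (ex 525/em 598 nm) read at start and after 30 min; difference gives rate.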
# Numbers stand for hits; – = inactive; ? = inconclusive; · = no result shown; [ ] = remark or other dose. Sampled rows, rich in hits. Any-hit rate of the full collection: about 12%. Calls follow the shape of the dose curve; as a rule, active = well fitted curve in the direction sought with a large enough effect; inconclusive = small, poorly fitted or top-dose-only effect, or another doubt; inactive = no such curve, though single readings can be large; an effect the other way counts as inactive or inconclusive.
SMILES,JMJD2A Tudor inh,HP1b binding inh,BAZ2B inh,G9a inh,L3MBTL1 block,Sfp PPTase inh
O=C(Nn1c(O)c(C=C2N=c3ccccc3=N2)sc1=S)c1ccccc1,–,–,–,1.4µM,·,–
Cc1cc(C)nc(SCC(=O)Nc2ccc(S(=O)(=O)Nc3ncccn3)cc2)n1,–,–,–,·,–,12.6µM
CC(=O)c1cccc(OCC(O)CNCCOc2ccc(C)cc2)c1 (stereo not given),4µM,–,50µM,40µM,·,–
COc1cccc(CN(C)C(=O)c2ccc(NS(=O)(=O)c3ccc4[nH]c(=O)[nH]c4c3)cc2)c1OC,–,–,–,–,·,–
O=C(CCCN1C(=O)/C(=C/c2ccccc2)SC1=S)Nc1ccc(C(=O)O)c(O)c1,?,–,?,?,·,–
COC(=O)c1c(C)[nH]c(-c2csc(N)n2)c1C,–,–,·,?,–,45µM
CC(C)(O)[C@H](O)COc1c2occc2cc2ccc(=O)oc12,–,–,–,1.41µM,–,–
Nc1cc(N)cc(-c2nc3ccccc3o2)c1,?,–,·,·,·,·
Cc1ccc(SCCNC(=O)CN(c2cccc(C)c2C)S(C)(=O)=O)cc1,–,–,–,–,·,·
CCCS(=O)(=O)c1c(S(=O)(=O)CCC)c2cc(C(C)(C)C)ccn2c1C(=O)c1ccccc1,?,–,–,?,·,·
CC1(C)Cc2c(c(N3CCCCC3)[nH]c(=S)c2C#N)CS1,–,–,–,–,–,–
COC(=O)c1cc(Cl)c(NC(=O)/C=C/c2ccc(Cl)cc2Cl)cc1OC,–,–,–,–,–,–
CCn1nc(C)c2c(-c3ccccc3)cc(=O)n(C(C)C(=O)NCCC(C)C)c21 (stereo not given),–,–,–,–,·,·
O=C(NCc1ccccc1)C1CCN(S(=O)(=O)c2ccc3c(c2)CCCN3C(=O)C2CCC2)CC1,–,–,–,–,·,·
CCOC(=O)C1(CCOc2ccccc2)CCN(Cc2ccncc2)CC1,–,–,?,·,–,45µM
Cc1ccc(Nc2nc(C(=O)N3CCC(C(=O)NCc4ccccc4)CC3)cs2)cc1,–,–,–,–,·,–
O=C(O)C(Oc1ccc2ccc(=O)oc2c1)c1ccccc1 (stereo not given),·,·,·,·,·,–
CC(=O)Nc1sc(-c2ccc(Cl)cc2)nc1-c1ccccc1,–,–,–,–,·,–
Cc1ccc(NC(=O)CNCc2ccccc2)cc1Br,0.79µM,?,50µM,7.9µM,–,?
O=[N+]([O-])c1ccc(Sc2cccc[n+]2[O-])c2nonc12,20µM,7.94µM,56.2µM,0.501µM,?,1.26µM
COc1ccc(NS(=O)(=O)c2cc(NC(=O)c3cnc(C)cn3)ccc2N2CCCC2)cc1,–,–,–,–,–,–
COc1cc(C(=O)NNC(=S)Nc2ccc(S(N)(=O)=O)cc2)cc(OC)c1OC,–[11.4 µM],–,–,8.9µM,–,13µM
CCN(CC)S(=O)(=O)c1ccc2c(c1)nc(-c1ccccn1)n2C,32µM,–,–,10µM,·,–
CCOc1ccc2oc(=O)cc(CN3CCN(C(=O)c4ccc(Cl)cc4)CC3)c2c1,–,–,–,–,·,·
C[N+]1(CC#CC(O)(c2ccccc2)c2ccccc2)CCCC1,?,–,–,8.9µM,–,–
SMILES,JMJD2A Tudor inh,HP1b binding inh,BAZ2B inh,G9a inh,L3MBTL1 block,Sfp PPTase inh
Cc1oc(-c2cccc(Cl)c2)nc1CN1CCCC(C(=O)N2CCN(c3ccc(F)cc3)CC2)C1 (stereo not given),40µM,?,10µM,18µM,·,·
Cc1ccc(S(=O)(=O)N/N=C/c2cccc3c2OCCO3)cc1,–,–,–,10µM,–,–
C[n+]1ccc(/C=C/c2ccccc2O)c2ccccc21,?,–,?,25µM,·,–
N=C1/C(=C\c2ccc(OC(=O)c3ccco3)cc2)C(=O)N=C2SC=NN12,?,–,·,–,·,–
CS(=O)(=O)N1CCc2ccc(NC(=O)C3CCCO3)cc2C1 (stereo not given),–,–,–,79µM,·,–
COc1ccc(NC2c3ncccc3C(=O)N2Cc2ccccc2)c(OC)c1 (stereo not given),25µM,–,?,13µM,–,–
O=C1NC(=Nc2ccc(O)cc2)S/C1=C/c1ccco1,–,–,–,?,·,–
O=C1OC(c2ccccc2)Cc2cc(C(=O)N3CCN(c4ccc(F)cc4)CC3)ccc21 (stereo not given),–,–,–,50.1µM,–,·
COc1ccc(N=Cc2nc(-c3ccccc3)oc2OC(=O)c2ccccc2)cc1,–,–,–,–,–,–
